# Data from article PMC5540273 (PLoS ONE, 2017).
# Assays:
# Conditions in all cases: concentration: 1 μM, replicates: in singlicate; n = 1
# ERBB2 = test system: ERBB2
# ERBB3 = test system: ERBB3
# ERBB4 = test system: ERBB4
# ERK1 = test system: T1, ERK1
# T1 construct: gene MAPK3
# ERK2 = test system: T2, ERK2
# T2 construct: gene MAPK1
# ERK3 = test system: T3, ERK3
# T3 construct: gene MAPK6
# ERK4 = test system: T4, ERK4
# T4 construct: gene MAPK4
# ERK5 = test system: T5, ERK5
# T5 construct: gene MAPK7
# ERK8 = test system: T6, ERK8
# T6 construct: gene MAPK15
# ERN1 = test system: ERN1
# 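Also: KINOMEscan kinase panel screen.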
smiles,measurement,setting,value
Cc1cccc(-c2nc(Nc3ccc4[nH]ncc4c3)c3ccccc3n2)n1 [GW857175],%Inh,ERBB2,0%
same,%Inh,ERBB3,18%
same,%Inh,ERBB4,0%
same,%Inh,ERK1,0%
same,%Inh,ERK2,4%
same,%Inh,ERK3,0%
same,%Inh,ERK4,9%
same,%Inh,ERK5,3%
same,%Inh,ERK8,21%
same,%Inh,ERN1,35%
Nc1ncnc2[nH]c(-c3ccccc3)nc12 [AH5015],%Inh,ERBB2,14%
same,%Inh,ERBB3,0%
same,%Inh,ERBB4,0%
same,%Inh,ERK1,4%
same,%Inh,ERK2,0%
same,%Inh,ERK3,0%
same,%Inh,ERK4,0%
same,%Inh,ERK5,0%
same,%Inh,ERK8,31%
same,%Inh,ERN1,12%
Cc1cccc(-c2nc(C)cc(Nc3ccncc3)n2)n1 [GSK257997],%Inh,ERBB2,28%
same,%Inh,ERBB3,0%
same,%Inh,ERBB4,30%
same,%Inh,ERK1,0%
same,%Inh,ERK2,0%
same,%Inh,ERK3,19%
same,%Inh,ERK4,100%
same,%Inh,ERK5,0%
same,%Inh,ERK8,0%
same,%Inh,ERN1,4%
COc1ccc(Nc2nccc(NCCNC(=O)Nc3ccccc3F)n2)cc1 [GSK1379901],%Inh,ERBB2,0%
same,%Inh,ERBB3,0%
same,%Inh,ERBB4,45%
same,%Inh,ERK1,0%
same,%Inh,ERK2,0%
same,%Inh,ERK3,9%
same,%Inh,ERK4,32%
same,%Inh,ERK5,0%
same,%Inh,ERK8,0%
same,%Inh,ERN1,0%
Cn1ccc2ncnc(Oc3ccc(NC(=O)Nc4ccccc4)cc3)c21,%Inh,ERBB2,14%
same,%Inh,ERBB3,10%
same,%Inh,ERBB4,0%
same,%Inh,ERK1,0%
same,%Inh,ERK2,0%
same,%Inh,ERK3,0%
same,%Inh,ERK4,12%
same,%Inh,ERK5,9%
same,%Inh,ERK8,0%
same,%Inh,ERN1,2%
COc1cccc(-c2cc(-c3c[nH]nc3-c3ccccn3)ccn2)c1 [GW680338],%Inh,ERBB2,5%
same,%Inh,ERBB3,17%
same,%Inh,ERBB4,0%
same,%Inh,ERK1,4%
same,%Inh,ERK2,0%
same,%Inh,ERK3,16%
same,%Inh,ERK4,8%
same,%Inh,ERK5,0%
same,%Inh,ERK8,0%
same,%Inh,ERN1,0%
COc1ccc(C2=C(Nc3cccc(C(=O)O)c3)C(=O)NC2=O)cc1 [SB-390765],%Inh,ERBB2,0%
same,%Inh,ERBB3,0%
same,%Inh,ERBB4,0%
same,%Inh,ERK1,0%
same,%Inh,ERK2,7%
same,%Inh,ERK3,19%
same,%Inh,ERK4,1%
same,%Inh,ERK5,10%
same,%Inh,ERK8,7%
same,%Inh,ERN1,21%
CC1=C(C(=O)Nc2cc3cn[nH]c3cc2F)C(c2ccc(C(F)(F)F)cc2)CC(=O)N1 (stereo not drawn) [GSK429286],%Inh,ERBB2,9%
same,%Inh,ERBB3,0%
same,%Inh,ERBB4,63%
same,%Inh,ERK1,8%
same,%Inh,ERK2,0%
same,%Inh,ERK3,14%
same,%Inh,ERK4,10%
same,%Inh,ERK5,0%
same,%Inh,ERK8,0%
same,%Inh,ERN1,2%
CN1C(=O)C(Nc2ccc(Cl)c(C(=O)O)c2)=C(c2ccc(Cl)cc2)C1=O [SB-404290],%Inh,ERBB2,0%
same,%Inh,ERBB3,0%
same,%Inh,ERBB4,8%
same,%Inh,ERK1,0%
same,%Inh,ERK2,0%
same,%Inh,ERK3,0%
same,%Inh,ERK4,0%
same,%Inh,ERK5,1%
same,%Inh,ERK8,0%
same,%Inh,ERN1,0%
O=S(=O)(c1ccc(-c2ccnc3[nH]ccc23)cc1)N1CCCC1 [GSK846226],%Inh,ERBB2,0%
same,%Inh,ERBB3,0%
same,%Inh,ERBB4,0%
same,%Inh,ERK1,0%
same,%Inh,ERK2,0%
same,%Inh,ERK3,11%
same,%Inh,ERK4,30%
same,%Inh,ERK5,0%
same,%Inh,ERK8,0%
same,%Inh,ERN1,35%
CN(C)CCN(C)C(=O)c1cc(-c2ccncc2)c(-c2ccc(Cl)c(O)c2)o1.Cl.Cl [SB-710397],%Inh,ERBB2,53%
same,%Inh,ERBB3,26%
same,%Inh,ERBB4,33%
same,%Inh,ERK1,2%
same,%Inh,ERK2,0%
same,%Inh,ERK3,0%
same,%Inh,ERK4,0%
same,%Inh,ERK5,0%
same,%Inh,ERK8,0%
same,%Inh,ERN1,0%
Cc1csc(-c2nc(Nc3ccncc3)c3ccccc3n2)n1 [GW869640],%Inh,ERBB2,36%
same,%Inh,ERBB3,40%
same,%Inh,ERBB4,0%
same,%Inh,ERK1,13%
same,%Inh,ERK2,17%
same,%Inh,ERK3,4%
same,%Inh,ERK4,0%
same,%Inh,ERK5,0%
same,%Inh,ERK8,32%
same,%Inh,ERN1,27%
Fc1cccc(COc2nnc(-c3ccc4c(c3)CCO4)o2)c1,%Inh,ERBB2,3%
same,%Inh,ERBB3,13%
same,%Inh,ERBB4,0%
same,%Inh,ERK1,0%
same,%Inh,ERK2,13%
same,%Inh,ERK3,0%
same,%Inh,ERK4,0%
same,%Inh,ERK5,8%
same,%Inh,ERK8,0%
same,%Inh,ERN1,15%
O=C(Nc1ccccc1)Nc1cccc(Oc2ccc3nccn3n2)c1,%Inh,ERBB2,38%
same,%Inh,ERBB3,53%
same,%Inh,ERBB4,0%
same,%Inh,ERK1,0%
same,%Inh,ERK2,0%
same,%Inh,ERK3,0%
same,%Inh,ERK4,0%
same,%Inh,ERK5,0%
same,%Inh,ERK8,0%
same,%Inh,ERN1,0%
COc1ccc(CNC(=O)NC2CCN(c3ccnc(Nc4cc(OC)c(OC)c(OC)c4)n3)C2)cc1 (stereo not drawn) [GSK1379748],%Inh,ERBB2,0%
same,%Inh,ERBB3,27%
same,%Inh,ERBB4,9%
same,%Inh,ERK1,0%
same,%Inh,ERK2,0%
same,%Inh,ERK3,0%
same,%Inh,ERK4,0%
same,%Inh,ERK5,0%
same,%Inh,ERK8,0%
same,%Inh,ERN1,0%
COc1cc(Nc2nccc(N3CCC(NC(=O)Nc4cc(C)ccc4C)C3)n2)cc(OC)c1OC (stereo not drawn) [GSK1379762],%Inh,ERBB2,11%
same,%Inh,ERBB3,0%
same,%Inh,ERBB4,0%
same,%Inh,ERK1,9%
same,%Inh,ERK2,0%
same,%Inh,ERK3,5%
same,%Inh,ERK4,4%
same,%Inh,ERK5,0%
same,%Inh,ERK8,41%
same,%Inh,ERN1,15%
Cc1ccc(-c2cc(-c3c[nH]nc3-c3ccccn3)ccn2)cc1 [GW684088],%Inh,ERBB2,43%
same,%Inh,ERBB3,36%
same,%Inh,ERBB4,0%
same,%Inh,ERK1,37%
same,%Inh,ERK2,0%
same,%Inh,ERK3,3%
same,%Inh,ERK4,18%
same,%Inh,ERK5,0%
same,%Inh,ERK8,0%
same,%Inh,ERN1,0%
O=C(Nc1n[nH]c2nc(-c3nccs3)c(Br)cc12)C1CC1 [SB-742251],%Inh,ERBB2,2%
same,%Inh,ERBB3,19%
same,%Inh,ERBB4,0%
same,%Inh,ERK1,0%
same,%Inh,ERK2,11%
same,%Inh,ERK3,14%
same,%Inh,ERK4,16%
same,%Inh,ERK5,0%
same,%Inh,ERK8,84%
same,%Inh,ERN1,0%
